Screening data as filed in PubChem BioAssay.
This is one part of a sample in which hits are shown more often than they occur.
VACV E9 pol inh: vaccinia E9 polymerase processive synthesis inhibitors, primary screen, biochemical, absorbance. in vitro processive DNA synthesis, absorbance read-out; active compounds read low. normalized absorbance, % (concentration not given with the values). 46,000 compounds, 0.94% hits. AID 493162, 2011; in the data active = normalized absorbance mostly below about 85%, no sharp cut-off; inactive = mostly above about 86%
Large screens that a line does not name were inactive.

Brc1ccc2noc(-c3ccccc3)c2c1	none
Cc1cc(NC(=O)c2ccc(Cl)cc2)n(-c2nc3ccccc3s2)n1	none
N#Cc1nc(-c2ccccc2)oc1NCCN1CCCCC1	none
CCOC(=O)c1cccc2c1-c1ccccc1C2=O	none
Oc1ccc(C2(c3ccc(O)cc3)CCCC2)cc1	VACV E9 pol inh 53
COc1ccc(C=Nc2cc(C(F)(F)F)ccc2-n2ccnc2)cc1	none
O=C(CSC1CCCC1)N1CCCC1	none
O=C(O)COc1ccc2c(-c3ccccc3)cc(=O)oc2c1	none
COc1ccc2c(C)cc(SCc3c(C)noc3C)nc2c1	none
CN(C)[C@@H]1C(=O)C(C(N)=O)=C(O)[C@@]2(O)C(=O)C3=C(O)c4c(O)cccc4[C@@](C)(O)[C@H]3C[C@@H]12	none
CC(C)(C)c1cc(/C=C2\SC(=S)NC2=O)cc(C(C)(C)C)c1O	none
O=C(Nc1ccccc1)N1CCN(c2ccc(C(F)(F)F)cn2)CC1	none
N/C(=N/O)c1cn(-c2ccccc2)nc1-c1ccccc1	none
O=C1NC(CCC2CCCCC2)Oc2ccccc21 (configuration not stated)	none
O=C1CCC(c2ccccc2)CC1	VACV E9 pol inh 66
CC1NC(=O)C(C#N)=C(SCc2ccccc2)S1 (configuration not stated)	VACV E9 pol inh 63
Cc1ccc(C(=O)OCC(=O)N2CCC(Cc3ccccc3)CC2)s1	none
c1coc([C@H]2Nc3ccccc3[C@H]3OCC[C@@H]23)c1	none
Clc1ccc2oc(-c3cccnc3)nc2c1	none
Cc1[nH]n(-c2ccccc2)c(=O)c1C=Nc1cccc(N)c1	none
CC(NC(=O)CCn1c(=O)sc2ccccc21)c1ccccc1 (configuration not stated)	none
O=C(O)c1cccc(-c2ccc(/C=C3/SC(=O)N(c4ccccc4)C3=O)o2)c1	none
Cc1cc(C)c2c(c1)NC(=O)CC2c1cccc(Cl)c1Cl (configuration not stated)	none
FC(F)(F)COc1ccc(OCC(F)(F)F)c(-c2ncn[nH]2)c1	none
O=C(COC(=O)C1CCCCC1)c1ccc(Cl)s1	none
CC(C)C(=O)Nc1cccc(Cl)c1	none
N#CC(C#N)=C(N)SCc1ccccc1	none
CN1CCN(c2ccc(Nc3ccnc4cc(Cl)ccc34)cc2Cl)CC1	none
COc1ccc2c3c([nH]c2c1)C(C)=NCC3	none
COc1cccc(OCC(O)CN2CCCCC2)c1 (configuration not stated)	none
C[n+]1ccc(/C=C\c2ccco2)c2ccccc21	none
CCSC1=NC(C)(C)C=C(C)N1	none
CN(Cc1ccccc1)C(=O)c1cc2c(Cl)nc3ccccc3c2s1	none
Nc1nccc(-c2ccccc2OCc2ccc(Cl)cc2)n1	none
COc1ccc(Cl)c(N=C2NC(=O)/C(=C\c3cccnc3)S2)c1	none
COc1ccc(CSc2ncn[nH]2)cc1	none
Cc1c(OCC(=O)OCc2ccccc2)ccc2c1oc(=O)c1ccccc12	none
Cc1ccc(-c2noc(CNC(=O)CC3CCCCC3)n2)cc1	none
COc1ccc(C2=CN3C(=O)CSC3=NN2)cc1	none
O=C(O)c1ccc2c(c1)N(Cc1ccc(F)cc1)C(=O)/C(=C\c1ccccc1)S2	VACV E9 pol inh 57.2
COc1ccc2c(c1)-c1ccccc1S(=O)(=O)N2C	none
CN(C)c1nc(-c2ccccc2)nc2c1sc(=S)n2-c1ccccc1	none
CC1CCN(c2cc(N(C)C)c3noc4c3c2C(=O)c2ccccc2-4)CC1	VACV E9 pol inh 70
CCOC(=O)c1cc(-c2ccccc2)n(CCC(=O)O)c1C	none
O=C(O)COc1ccc2c(c1)oc(=O)c1ccccc12	VACV E9 pol inh 90
Cc1ccc(-c2nc3ccccc3s2)cc1	VACV E9 pol inh 71
Cc1[nH]c2ccccc2c1N=CN(C)C	none
COc1ccc(-c2coc3cc4oc(=O)c(CC(=O)O)c(C)c4cc23)cc1	none
CN(C)c1ccc(/C=C2/S/C(=N/O)NC2=O)cc1	none
CCCN=c1cc(-c2ccccc2)oc2ccc(C)cc12	VACV E9 pol inh 42.5
CCOC(=O)c1c(-c2ccccc2)oc2ccc(O)c(CSCC(=O)Nc3ccccc3)c12	none
CC(C)c1ccc([C@@H]2Nc3ccc(C(=O)O)cc3[C@@H]3C=CC[C@@H]32)cc1	VACV E9 pol inh 23
O=C1NC(=Nc2cccc(C(=O)O)c2)S/C1=C/c1ccc(-c2ccc(C(=O)O)cc2)o1	VACV E9 pol inh 29
O=C(c1ccc(F)cc1F)N1CCN(Cc2ccc3c(c2)OCO3)CC1	none
O=C(NS(=O)(=O)c1ccc(Br)cc1)c1ccccc1O	none
OC(COCc1ccccc1)Cn1c2ccccc2c2ccccc21 (configuration not stated)	none
CN(C)CCNc1cc(-c2cccnc2)nc2ccccc12	VACV E9 pol inh 48
CCOC(=O)C1=C(c2ccccc2)OC(N)=C(C#N)C1c1ccccc1 (configuration not stated)	none
S=C(Nc1ccccc1)Nc1ccccc1-c1nc2ccccc2[nH]1	VACV E9 pol inh 68
